PPARg SRC-1 ag: PPARgamma agonists recruiting SRC-1 coactivator, primary screen, biochemical | actives 0.41% (n = 200,000) | PPARgamma-SRC-1 coactivator recruitment biochemical assay | AID 631, 2007 | Peroxisome proliferator-activated receptor gamma (Homo sapiens), P37231 | activation, % at 8 µM; in the data active = activation above about 19%
PPARg SRC2 recr: agonists of PPARg-SRC-2 recruitment, primary screen, biochemical, HTS. PPARgamma LBD-SRC-2 recruitment. activation, % at 8 µM. actives 0.34% (n = 200,000). AID 1032, 2008
PPARg SRC3 recr: PPARgamma agonists recruiting SRC-3 coactivator, primary screen, biochemical; biochemical PPARgamma/SRC-3 coactivator recruitment assay; activation, % at 8 µM; actives 0.26% (n = 200,000); AID 731, 2007; in the data active = activation above about 23%
SRC2 TRFRET art: TR-FRET signal artefacts, primary screen, artefact control for PPARgamma SRC-2 agonist project, biochemical. actives 0.4% (n = 200,000). TR-FRET artefact counter-screen; stronger effect = higher value. TR-FRET ratio at 8 µM; in the data active = TR-FRET ratio above about 2000
SRC3 TRFRET art: TR-FRET detection interference compounds, artefact control for PPARgamma SRC-3 recruitment agonists, biochemical, TR-FRET ratio; TR-FRET artefact counter-screen, PPARgamma/SRC-3 format; stronger effect = higher value; TR-FRET ratio at 8 µM; actives 0.39% (n = 99,000); in the data active = TR-FRET ratio above about 2000
SRC1 TRFRET art: TR-FRET detection interference compounds, primary screen, artefact control for PPARgamma SRC-1 recruitment agonists, biochemical, TR-FRET emission ratio; TR-FRET detection artefact counter-screen; stronger effect = higher value; TR-FRET ratio at 8 µM; actives 0.34% (n = 99,000); in the data active = TR-FRET ratio above about 2300
PPARg SRC2 ag: agonists of PPARgamma SRC-2 coactivator recruitment, confirmation, biochemical, HTS. activation, % at 8 µM. biochemical SRC-2 recruitment by PPARgamma. shares compounds with PPARg SRC3 recr. actives 52% (n = 790)
PPARg SRC1 ag: PPARgamma agonists recruiting SRC-1 coactivator, confirmation, biochemical; shares compounds with PPARg SRC3 recr; PPARgamma–SRC-1 coactivator recruitment biochemical assay; activation, % at 8 µM; actives 43% (n = 790); AID 1300, 2008; in the data active = activation above about 20%
PPARg SRC3 conf: PPARgamma-driven SRC-3 coactivator recruitment agonists, confirmation, biochemical; biochemical PPARgamma-SRC-3 coactivator recruitment, agonist mode; activation, % at 8 µM; shares compounds with PPARg SRC3 recr; actives 29% (n = 790); in the data active = activation above about 24%
Of the large screens only hits and unclear results are named; the others gave an inactive call (follow-up assays come after a bar, where shown). Only some compounds are listed: those with a hit (about 0.9% of all), similar ones and a draw of the others. Rule as the data show it, unless noted: active = activation above about 22%; inactive = the rest.

CCN(CC)C(=O)NC1CCCCCCC1	none
Cc1cc(SCC(=O)c2ccc3c(c2)OCO3)nc2ccccc12	PPARg SRC-1 ag 20.0, PPARg SRC2 recr 37.1, PPARg SRC3 recr 43.5, SRC2 TRFRET art 3038 (no result: SRC3 TRFRET art, SRC1 TRFRET art) | PPARg SRC2 ag 70.0 | PPARg SRC1 ag 57.5 | PPARg SRC3 conf 47.1
Cc1cc(C2C(C#N)=C(N)Oc3n[nH]c(C)c32)c(C)s1 (configuration not stated)	none (no result: SRC3 TRFRET art, SRC1 TRFRET art)
CCCC(=O)Nc1nnc(-c2ccco2)s1	none (no result: SRC3 TRFRET art, SRC1 TRFRET art)
NS(=O)(=O)c1ccc(NC(=O)C2C3C=CC(C3)C2C(=O)O)cc1 (configuration not stated)	none
N#Cc1cc2ccccc2nc1SCc1cccnc1	none
Cc1cccc(OCC(=O)Nc2nnc(-c3ccco3)s2)c1	PPARg SRC-1 ag 28, PPARg SRC2 recr 28, SRC2 TRFRET art 2106, SRC3 TRFRET art 2164, SRC1 TRFRET art 2686 | PPARg SRC2 ag 36 | PPARg SRC1 ag 28 | PPARg SRC3 conf inactive
Cn1c(=O)cc(SCC(=O)Nc2ccc3c(c2)OCO3)c2ccccc21	PPARg SRC-1 ag 32, PPARg SRC2 recr 60, PPARg SRC3 recr 43, SRC2 TRFRET art 2627 (no result: SRC3 TRFRET art, SRC1 TRFRET art) | PPARg SRC2 ag 42 | PPARg SRC1 ag 28 | PPARg SRC3 conf 27
O=C(c1ccccc1)N1CCSC1=S	none (no result: SRC3 TRFRET art, SRC1 TRFRET art)
CCOC(=O)c1sc(NC(=O)c2ccco2)nc1-c1ccccc1	PPARg SRC-1 ag 26.4, PPARg SRC3 recr 31.8 (no result: SRC3 TRFRET art, SRC1 TRFRET art) | PPARg SRC2 ag 31.7 | PPARg SRC1 ag inactive | PPARg SRC3 conf inactive
CCCCc1nc2sc3c(SCC(=O)NCc4ccco4)ncnc3c2c2c1CCC2	PPARg SRC-1 ag 22 (no result: SRC3 TRFRET art, SRC1 TRFRET art) | PPARg SRC2 ag 38 | PPARg SRC1 ag 26 | PPARg SRC3 conf 26
CC1CCCN(C(c2cccs2)c2nnnn2Cc2ccccc2)C1 (configuration not stated)	none (no result: SRC3 TRFRET art, SRC1 TRFRET art)
CSc1c(SCc2ccccc2)cnn(-c2ccccc2)c1=O	PPARg SRC-1 ag 24, PPARg SRC2 recr 27, SRC3 TRFRET art 2060, SRC1 TRFRET art 2714 | PPARg SRC2 ag 50 | PPARg SRC1 ag 36 | PPARg SRC3 conf 33
O=C(Cc1cccs1)NCCSc1c(-c2ccc(Cl)cc2)[nH]c2ccccc12	PPARg SRC-1 ag 28, PPARg SRC3 recr 54, SRC2 TRFRET art 5424, SRC3 TRFRET art 7221, SRC1 TRFRET art 3752 | PPARg SRC2 ag 26 | PPARg SRC1 ag 32 | PPARg SRC3 conf 41
O=C(CN1CCN(c2ccccc2O)CC1)NCCCc1ccccc1	none
CCC(CC)C(=O)c1c[nH]c(C(=O)NCCCN2CCOCC2)c1	none (no result: SRC3 TRFRET art, SRC1 TRFRET art)
Brc1cc(Br)c2nc(-c3cccs3)ccc2c1	PPARg SRC-1 ag 23, PPARg SRC2 recr 45, PPARg SRC3 recr 52, SRC2 TRFRET art 2365 (no result: SRC3 TRFRET art, SRC1 TRFRET art) | PPARg SRC2 ag 36 | PPARg SRC1 ag 24 | PPARg SRC3 conf inactive
O=[N+]([O-])c1cc(Br)c(O)c(C=Nc2ccc(N3CCOCC3)cc2)c1	PPARg SRC-1 ag 61, PPARg SRC2 recr 64, PPARg SRC3 recr 45, SRC2 TRFRET art 2845, SRC3 TRFRET art 2532, SRC1 TRFRET art 2849 | PPARg SRC2 ag inactive | PPARg SRC1 ag inactive | PPARg SRC3 conf inactive
COc1ccc2c(c1)oc(=O)c1c3ccccc3[nH]c21	PPARg SRC-1 ag 48, PPARg SRC2 recr 56, PPARg SRC3 recr 41, SRC2 TRFRET art 3710, SRC3 TRFRET art 3944, SRC1 TRFRET art 4961 | PPARg SRC2 ag 44 | PPARg SRC1 ag 33 | PPARg SRC3 conf 27
N#C/C(=C\c1ccc(N2CCOCC2)o1)C(=O)NCC1CCCO1 (configuration not stated)	PPARg SRC-1 ag 20, SRC2 TRFRET art 2010 | PPARg SRC2 ag inactive | PPARg SRC1 ag inactive | PPARg SRC3 conf inactive
COc1cccc(C2C=C(c3ccc(Br)s3)Nc3ncnn32)c1OC (configuration not stated)	PPARg SRC-1 ag 32.8, PPARg SRC2 recr 26.6, SRC2 TRFRET art 2137, SRC3 TRFRET art 2570, SRC1 TRFRET art 3079 | PPARg SRC2 ag 57.1 | PPARg SRC1 ag 48.0 | PPARg SRC3 conf 36.2
CCNc1nc(NCC)nc(N(C)N)n1	none (no result: SRC3 TRFRET art, SRC1 TRFRET art)
Cc1ccc(-c2[nH]c3ccccc3c2SCCNC(=O)c2cc3ccccc3oc2=O)cc1	none
O=[N+]([O-])c1ccc(-c2ccc(C=Nc3cccc4ccccc34)o2)cc1	none (no result: SRC3 TRFRET art, SRC1 TRFRET art)
Cc1sc(NC(=O)Cc2ccc3c(c2)OCO3)nc1-c1ccc2c(c1)CCN2C(=O)c1cccc(F)c1	none
S=c1nc(-c2cc(Cl)ccc2Cl)[nH][nH]1	PPARg SRC2 recr 27, SRC2 TRFRET art 2272, SRC3 TRFRET art 2092, SRC1 TRFRET art 2654 | PPARg SRC2 ag 24 | PPARg SRC1 ag inactive | PPARg SRC3 conf inactive
Cc1ccc(OCC(=O)N(Cc2ccc(N(C)C)cc2)C2CCS(=O)(=O)C2)cc1 (configuration not stated)	PPARg SRC-1 ag 21 (no result: SRC3 TRFRET art, SRC1 TRFRET art) | PPARg SRC2 ag inactive | PPARg SRC1 ag inactive | PPARg SRC3 conf inactive
COc1ccc(C(=O)Nc2cccc3c2C(=O)NC3=O)cc1S(=O)(=O)N1CCOCC1	PPARg SRC-1 ag 21 (no result: SRC3 TRFRET art, SRC1 TRFRET art) | PPARg SRC2 ag inactive | PPARg SRC1 ag inactive | PPARg SRC3 conf inactive
Cc1ccc(/C=N/Nc2ccc3ccccc3n2)o1	PPARg SRC-1 ag 22 | PPARg SRC2 ag inactive | PPARg SRC1 ag inactive | PPARg SRC3 conf inactive
Cc1nn(C(=O)c2cc3sccc3[nH]2)c(C)c1C	none (no result: SRC3 TRFRET art, SRC1 TRFRET art)
CCOC(=O)N1CCN(C(=O)c2cccc(-n3c(=S)[nH]c4cc(Cl)ccc4c3=O)c2)CC1	none (no result: SRC3 TRFRET art, SRC1 TRFRET art)
O=[N+]([O-])c1cc(-c2ccc(/C=N/c3nc4ccccn4c3-c3ccco3)o2)ccc1Cl	PPARg SRC3 recr 27 (no result: SRC3 TRFRET art, SRC1 TRFRET art) | PPARg SRC2 ag inactive | PPARg SRC1 ag inactive | PPARg SRC3 conf inactive
CN(C)c1ccc(CN(C(=O)COc2ccc(Br)cc2)C2CCS(=O)(=O)C2)cc1 (configuration not stated)	none (no result: SRC3 TRFRET art, SRC1 TRFRET art)
N#Cc1ccsc1NC(=O)CN1CCN(S(=O)(=O)c2ccc3ccccc3c2)CC1	PPARg SRC2 recr 27.8, SRC2 TRFRET art 2346, SRC3 TRFRET art 2536, SRC1 TRFRET art 2399 | PPARg SRC2 ag inactive | PPARg SRC1 ag inactive | PPARg SRC3 conf inactive
COc1ccc2nc(SCc3cccnc3)c(C#N)cc2c1	PPARg SRC-1 ag 83, PPARg SRC3 recr 69 (no result: SRC3 TRFRET art, SRC1 TRFRET art) | PPARg SRC2 ag 53 | PPARg SRC1 ag 42 | PPARg SRC3 conf 33
CCNC(=O)C12CCC(C)(C(=O)O1)C2(C)C (configuration not stated)	none
CCCC(=O)N(c1ccc(OCC)cc1)C1C=CS(=O)(=O)C1 (configuration not stated)	none
Cc1sccc1C1C(C#N)=C(N)SC(N)=C1C#N	PPARg SRC2 recr 22, PPARg SRC3 recr 33 (no result: SRC3 TRFRET art, SRC1 TRFRET art) | PPARg SRC2 ag inactive | PPARg SRC1 ag inactive | PPARg SRC3 conf inactive
